Data as given in PubChem BioAssay (NCATS).
“And” between values parts separate entries of the source, which are not always exact repeats. Identical values can stand only once. Inconclusive results are not listed. Some structures have more than one record in an assay (separate samples or runs), and their calls can disagree. The source made the active and inactive calls. Unless noted, calls come from the whole dose curve; as a rule, active = well fitted curve in the direction sought with a large enough effect; inconclusive = small, poorly fitted or top-dose-only effect, or another doubt; inactive = no such curve, though single readings can be large; an effect the other way counts as inactive or inconclusive.

Assays:
[1] = tested on: CAOV3; assay: Primary qHTS to identify gynecologic anti-cancer compounds using libraries of approved drugs and bioactive compounds (AID 1345084); conditions: Gynecologic cancer cell panel viability, ATPlite luminescence, 48 h; series mostly up to 57.5 µM; note: nearly all actives have a fitted effect of over 55% in size; note: potency is the fitted concentration of half-maximal effect
Method in brief: (§1)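 Luminescence from the ATPlite ATP-monitoring reagent indicates viable cell number; lower signal means cytotoxicity. Cells received compound 16 h after seeding and were exposed for 48 h across five concentrations.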

[2] = tested on: CASKI; assay: as above; conditions: Gynecologic cancer cell panel viability, ATPlite luminescence, 48 h; series mostly up to 57.5 µM
Method in brief: as §1

[3] = tested on: Es-2; assay: as above; conditions: Gynecologic cancer cell panel viability, ATPlite luminescence, 48 h; series mostly up to 57.5 µM
Method in brief: as §1

[4] = tested on: HeLa; assay: as above; conditions: Gynecologic cancer cell panel viability, ATPlite luminescence, 48 h; series mostly up to 57.5 µM
Method in brief: as §1

[5] = tested on: Hek293T; assay: as above; conditions: Gynecologic cancer cell panel viability, ATPlite luminescence, 48 h, control line for the selectivity index; series mostly up to 57.5 µM
Method in brief: as §1

[6] = tested on: JEG-3; assay: as above; conditions: Gynecologic cancer cell panel viability, ATPlite luminescence, 48 h; series mostly up to 57.5 µM
Method in brief: as §1

[7] = tested on: OV90; assay: as above; conditions: Gynecologic cancer cell panel viability, ATPlite luminescence, 48 h; series mostly up to 57.5 µM
Method in brief: as §1

[8] = tested on: PA-1; assay: as above; conditions: Gynecologic cancer cell panel viability, ATPlite luminescence, 48 h; series mostly up to 57.5 µM
Method in brief: as §1

[9] = tested on: SKOV3; assay: as above; conditions: Gynecologic cancer cell panel viability, ATPlite luminescence, 48 h; series mostly up to 57.5 µM
Method in brief: as §1

[10] = tested on: Tov-21-G; assay: as above; conditions: Gynecologic cancer cell panel viability, ATPlite luminescence, 48 h; series mostly up to 57.5 µM
Method in brief: as §1

[11] = tested on: Tov112D; assay: as above; conditions: Gynecologic cancer cell panel viability, ATPlite luminescence, 48 h; series mostly up to 57.5 µM
Method in brief: as §1

[12] = Drug repurposing screens with cells derived from glioblastoma tumor samples (AID 1345199); conditions: GBM patient neurospheres viability, ATP luminescence, 48 h; note: nearly all actives have a fitted effect of over 40% in size; note: potency is the fitted concentration of half-maximal effect; for activity, negative = cell killing: % is set by controls: 0 for no effect and ±100 for the full control effect
Method in brief: (§2)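 Four patient lines of CD133+ GBM neurospheres were screened at several concentrations; hits were retested in those lines plus three slower-growing GBM lines, using 48-hour treatment and ATP-based viability.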

[13] = tested on: astro; assay: as above; conditions: viability, ATP luminescence, 48 h; series mostly up to 45.9 µM
Method in brief: as §2

[14] = molecular target: Nuclear receptor subfamily 1 group I member 2 (Rattus norvegicus) (UniProt Q9R1A7); assay: qHTS assay for small molecule activators of the rat pregnane X receptor (rPXR) signaling pathway (AID 651751; call rule not given here; note: 0% is about no effect); conditions: rPXR reporter cells, luciferase (One-Glo), 24 h
Chain of Nuclear receptor subfamily 1 group I member 2 (Rattus norvegicus) (Q9R1A7 whole entry, looked up): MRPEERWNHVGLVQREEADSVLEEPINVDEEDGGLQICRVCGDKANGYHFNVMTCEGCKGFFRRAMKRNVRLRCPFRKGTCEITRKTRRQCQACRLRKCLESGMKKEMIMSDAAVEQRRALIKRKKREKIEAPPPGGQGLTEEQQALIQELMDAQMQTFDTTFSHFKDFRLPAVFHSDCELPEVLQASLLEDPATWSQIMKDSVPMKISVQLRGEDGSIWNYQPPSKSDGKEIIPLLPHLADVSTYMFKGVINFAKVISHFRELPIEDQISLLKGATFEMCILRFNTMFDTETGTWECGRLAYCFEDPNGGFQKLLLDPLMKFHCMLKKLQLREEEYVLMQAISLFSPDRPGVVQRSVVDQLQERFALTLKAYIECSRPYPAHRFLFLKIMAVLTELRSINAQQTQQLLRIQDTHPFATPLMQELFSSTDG

[15] = qHTS assay for small molecule activators of the human pregnane X receptor (PXR) signaling pathway (AID 720659; call rule not given here; note: 0% is about no effect)
[16] = at 45.9 µM (top of the series), tumour line B
[17] = at 45.9 µM (top of the series), tumour line D
[18] = at 46 µM (top of the series), tumour line A

COc1ccc(C(CN(C)C)C2(O)CCCCC2)cc1 (stereo not drawn)
inactive: Potency [1] | Potency [2] | Potency [3] | Potency [4] | Potency [5] | Potency [6] | Potency [7] | Potency [8] | Potency [9] | Potency [10] | Potency [11] | activity, negative = cell killing [12, 16] -10.5% | activity, negative = cell killing [12, 17] 1.59% | activity, negative = cell killing [12, 18] -20% | Potency [13]

CC(C)(C)NCC(O)c1cc(Cl)c(N)c(Cl)c1 (stereo not drawn)
inactive: Potency [1] | Potency [2] | Potency [3] | Potency [4] | Potency [5] | Potency [6] | Potency [7] | Potency [8] | Potency [9] | Potency [10] | Potency [11] | activity, negative = cell killing [12, 16] -4.05% | activity, negative = cell killing [12, 17] -25.9%

O=C(O)C(=O)c1cn(Cc2ccccc2)c2ccc(-c3ccc(OC(F)(F)F)cc3)cc12
inactive: Potency [1] | Potency [2] | Potency [3] | Potency [4] | Potency [5] | Potency [6] | Potency [7] | Potency [8] | Potency [9] | Potency [10] | Potency [11]

CCN(CC)CCN1C(=O)CN=C(c2ccccc2F)c2cc(Cl)ccc21
inactive: Potency [1] | Potency [2] | Potency [3] | Potency [4] | Potency [5] | Potency [6] | Potency [7] | Potency [8] | Potency [9] | Potency [10] | Potency [11] | activity, negative = cell killing [12, 16] -20.2% | Potency [13]
active: Potency ([12]; tumour line A) 14.1 µM

CN1C(=S)CN=C(c2ccccc2)c2cc(Cl)ccc21
inactive: Potency [1] | Potency [2] | Potency [3] | Potency [4] | Potency [5] | Potency [7] | Potency [8] | Potency [9] | Potency [10] | Potency [11] | activity, negative = cell killing [12, 16] -24.8% | activity, negative = cell killing [12, 17] -20.4%

O=C1NCN(c2ccccc2)C12CCN(CC1COc3ccccc3O1)CC2 (stereo not drawn)
active: Potency ([12]; tumour line A) 12.6 µM
inactive: Potency [1] | Potency [2] | Potency [3] | Potency [4] | Potency [5] | Potency [7] | Potency [8] | Potency [9] | Potency [10] | Potency [11] | activity, negative = cell killing [12, 16] -6.74% | Potency [13]

CC(=O)[C@H]1CC[C@H]2[C@@H]3CC[C@H]4C[C@](C)(O)CC[C@]4(C)[C@H]3CC[C@]12C
inactive: Potency [1] | Potency [2] | Potency [3] | Potency [4] | Potency [5] | Potency [7] | Potency [8] | Potency [9] | Potency [10] | Potency [11] | activity, negative = cell killing [12, 16] -20.7% | Potency [13]

CN1CCN(C(=O)O[C@H]2c3nccnc3C(=O)N2c2ccc(Cl)cn2)CC1
inactive: Potency [1] | Potency [2] | Potency [3] | Potency [4] | Potency [5] | Potency [7] | Potency [8] | Potency [9] | Potency [10] | Potency [11] | activity, negative = cell killing [12, 16] -4.94% | activity, negative = cell killing [12, 17] -12.7% | activity, negative = cell killing [12, 18] -22.2% | Potency [13]

Oc1ccc(Cl)cc1Cc1ccccc1
inactive: Potency [1] | Potency [2] | Potency [3] | Potency [4] | Potency [5] | Potency [6] | Potency [8] | Potency [9] | Potency [10] | Potency [11] | activity, negative = cell killing [12, 16] -24.8% | max response [14] 0.0184% and 1.61%

Cc1ncc(CNC(=O)N(CCCl)N=O)c(N)n1
active: Potency [7] 35.5 µM
inactive: Potency [1] | Potency [2] | Potency [3] | Potency [4] | Potency [5] | Potency [8] | Potency [9] | Potency [10] | Potency [11] | activity, negative = cell killing [12, 16] -2.44% | activity, negative = cell killing [12, 17] -2.73% | activity, negative = cell killing [12, 18] -26.1% | Potency [13]

C[C@]12CC[C@H]3[C@@H](CCC4=CC(=O)CC[C@@H]43)[C@@H]1CC[C@@H]2OC(=O)CCc1ccccc1
inactive: Potency [1] | Potency [2] | Potency [3] | Potency [5] | Potency [6] | Potency [7] | Potency [9] | Potency [10] | Potency [11]
active: Potency [4] 3.55 µM

O=c1oc2ccccc2c(O)c1C(CC(O)c1ccc(-c2ccc(Br)cc2)cc1)c1ccccc1 (stereo not drawn)
inactive: Potency [1] | Potency [2] | Potency [3] | Potency [4] | Potency [5] | Potency [6] | Potency [7] | Potency [8] | Potency [9] | Potency [10] | Potency [11] | activity, negative = cell killing [12, 16] -19.7% | max response [14] -13.3% | outcome [15]

CCN(CC)CCOC(=O)C(O)(c1ccccc1)c1ccccc1
inactive: Potency [1] | Potency [2] | Potency [3] | Potency [4] | Potency [5] | Potency [7] | Potency [8] | Potency [9] | Potency [10] | Potency [11] | activity, negative = cell killing [12, 16] -7.05% | activity, negative = cell killing [12, 17] -0.674% | activity, negative = cell killing [12, 18] -16.9% | Potency [13]

NCCc1cc(O)c(O)cc1O
inactive: Potency [1] | Potency [2] | Potency [3] | Potency [4] | Potency [5] | Potency [7] | Potency [8] | Potency [9] | Potency [10] | Potency [11] | activity, negative = cell killing [12, 16] -19% | activity, negative = cell killing [12, 17] -22%

c1ccc2c(c1)Nc1ccccc1S2
inactive: Potency [1] | Potency [2] | Potency [3] | Potency [4] | Potency [5] | Potency [7] | Potency [8] | Potency [9] | Potency [10] | Potency [11] | activity, negative = cell killing [12, 16] -14.1% | activity, negative = cell killing [12, 17] -9.6% | activity, negative = cell killing ([12]; at 91.6 µM (top of the series), tumour line B) -11.1% | activity, negative = cell killing ([12]; at 91.6 µM (top of the series), tumour line D) -20.1% | max response [14] 0.0251% and 2.69%
active: Potency ([12]; tumour line A) 31.6 µM

CC[C@@H](CO)NC(=O)[C@@H]1C=C2c3cccc4c3c(cn4C)C[C@H]2N(C)C1
inactive: Potency [1] | Potency [2] | Potency [3] | Potency [4] | Potency [5] | Potency [7] | Potency [8] | Potency [9] | Potency [10] | Potency [11]
active: Potency ([12]; tumour line A) 35.5 µM | Potency ([12]; tumour line B) 17.8 µM
